Assay results taken from PubChem BioAssay (NCATS).
Inconclusive results are not listed. Entries that show only a call come without a potency. The source made the active and inactive calls. Calls come from the whole dose curve; as a rule, active = well fitted inhibition curve with a large enough effect; inconclusive = small, poorly fitted or top-dose-only effect; inactive = flat fitted curve, though single readings scatter.

biological target: Calcium and integrin-binding protein 1 (Homo sapiens) (UniProt Q99828); assay: Primary qHTS for Identification of Calcium Integrin Binding Protein 1 (CIB1) Competitor (AID 1508620); conditions: CIB1-GST / FITC-alphaIIb peptide fluorescence polarization; series mostly up to 114 µM;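 note: GST tagged CIB1 binding a fluorescein labelled alphaIIb integrin peptide tracer; top concentration of the series differs between compounds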
Sequence (Q99828 whole entry, looked up): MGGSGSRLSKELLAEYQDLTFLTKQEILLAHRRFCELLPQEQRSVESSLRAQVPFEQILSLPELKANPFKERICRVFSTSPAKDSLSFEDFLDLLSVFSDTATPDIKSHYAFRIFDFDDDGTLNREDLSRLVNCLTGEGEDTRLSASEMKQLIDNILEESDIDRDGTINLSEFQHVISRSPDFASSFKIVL
How it was run: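 Fluorescence polarization competition: CIB1-GST (1 uM final) preincubated with compound 15 min at room temperature, then FITC-labeled alphaIIb peptide (100 nM final) added for another 15 min. Polarization read at Ex 480/Em 540.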

Compound	Potency
CC[N+](CC)(CC)CC	inactive
NCCc1cc(O)c(O)cc1O	inactive
Fc1ccc(C(OCCN2CCN(CCCc3ccccc3)CC2)c2ccc(F)cc2)cc1	inactive
COC[C@@H](NC(C)=O)C(=O)NCc1ccccc1	inactive
CC(C)CC(N(C)C)C1(c2ccc(Cl)cc2)CCC1 (stereo unspecified)	inactive
CC(=O)[C@H]1CC[C@H]2[C@@H]3CC[C@H]4C[C@](C)(O)CC[C@]4(C)[C@H]3CC[C@]12C	inactive
C[C@]12C/C(=C/O)C(=O)C[C@@H]1CC[C@@H]1[C@@H]2CC[C@@]2(C)[C@H]1CC[C@]2(C)O	inactive
NN=C(N)N	inactive
O=C(NC(O)C(Cl)(Cl)Cl)NC(O)C(Cl)(Cl)Cl (stereo unspecified)	inactive
c1ccc(C2CC2)c(OCC2=NCCN2)c1	inactive
N#CC(C#N)=Cc1ccc(O)c(O)c1	inactive
CCCN1CCC[C@@H]2Cc3[nH]ncc3C[C@H]21	inactive
CN(C)CCc1ccc(O)cc1	inactive
O=C(O)c1ccc2[nH]cc(CCCCN3CC=C(c4ccccc4)CC3)c2c1	inactive
C#CCOC(C(=O)OCCN(C)C)(c1ccccc1)c1ccccc1	inactive
CCN(CC)CCOC(=O)C(O)(c1ccccc1)c1ccccc1	inactive

Compound	Potency
Cc1ccc(S(=O)(=O)N[C@@H](CCCCN)C(=O)CCl)cc1	inactive
CC1OC(C)OC(C)O1 (stereo unspecified)	inactive
Clc1cccc(N2CCNCC2)c1	inactive
CCN(C(C)=O)c1cccc(-c2ccnc3c(C#N)cnn23)c1	inactive
CC(C)=CCOc1c2occc2cc2ccc(=O)oc12	inactive
O=C1NCN(c2ccccc2)C12CCN(CC1COc3ccccc3O1)CC2 (stereo unspecified)	inactive
CNCC(O)c1ccc(O)cc1 (stereo unspecified)	inactive
CC(=O)[C@H]1CC[C@H]2[C@@H]3CC[C@H]4C[C@H](O)CC[C@]4(C)[C@H]3C(=O)C[C@]12C	inactive
CCC1(C2=NCCN2)Cc2ccccc2O1 (stereo unspecified)	inactive
c1ccc2c(c1)OCC(C1=NCCN1)O2 (stereo unspecified)	inactive
NP(N)(=O)NC(=O)c1ccc(F)cc1	inactive
O=C(O)C(=O)c1cn(Cc2ccccc2)c2ccc(-c3ccc(OC(F)(F)F)cc3)cc12	inactive
Cc1ccc2c(c1)C1CN(C)CCC1N2 (stereo unspecified)	inactive
CC(O)(CS(=O)(=O)c1ccc(F)cc1)C(=O)Nc1ccc(C#N)c(C(F)(F)F)c1 (stereo unspecified)	inactive
Cc1cccc(C)c1NC(=O)CN1CCCC1=O	inactive
